Experimental data published in the supplement of paper PMC3334620.
Over roughly 33,000 sequences, “E-score (-0.5 to 0.5)” has its median near -0.012; the highest 2% begin near 0.29. Shown is part of a subset that was picked to be rich in the highest values.

target: T1, Ybr033w (UniProt P38073); test: PBM E-score (8-mer binding enrichment) (E-score (-0.5 to 0.5)); higher = stronger / more preferred TF binding; settings: protein concentration: 200 nM; construct: GST-full length
T1 sequence: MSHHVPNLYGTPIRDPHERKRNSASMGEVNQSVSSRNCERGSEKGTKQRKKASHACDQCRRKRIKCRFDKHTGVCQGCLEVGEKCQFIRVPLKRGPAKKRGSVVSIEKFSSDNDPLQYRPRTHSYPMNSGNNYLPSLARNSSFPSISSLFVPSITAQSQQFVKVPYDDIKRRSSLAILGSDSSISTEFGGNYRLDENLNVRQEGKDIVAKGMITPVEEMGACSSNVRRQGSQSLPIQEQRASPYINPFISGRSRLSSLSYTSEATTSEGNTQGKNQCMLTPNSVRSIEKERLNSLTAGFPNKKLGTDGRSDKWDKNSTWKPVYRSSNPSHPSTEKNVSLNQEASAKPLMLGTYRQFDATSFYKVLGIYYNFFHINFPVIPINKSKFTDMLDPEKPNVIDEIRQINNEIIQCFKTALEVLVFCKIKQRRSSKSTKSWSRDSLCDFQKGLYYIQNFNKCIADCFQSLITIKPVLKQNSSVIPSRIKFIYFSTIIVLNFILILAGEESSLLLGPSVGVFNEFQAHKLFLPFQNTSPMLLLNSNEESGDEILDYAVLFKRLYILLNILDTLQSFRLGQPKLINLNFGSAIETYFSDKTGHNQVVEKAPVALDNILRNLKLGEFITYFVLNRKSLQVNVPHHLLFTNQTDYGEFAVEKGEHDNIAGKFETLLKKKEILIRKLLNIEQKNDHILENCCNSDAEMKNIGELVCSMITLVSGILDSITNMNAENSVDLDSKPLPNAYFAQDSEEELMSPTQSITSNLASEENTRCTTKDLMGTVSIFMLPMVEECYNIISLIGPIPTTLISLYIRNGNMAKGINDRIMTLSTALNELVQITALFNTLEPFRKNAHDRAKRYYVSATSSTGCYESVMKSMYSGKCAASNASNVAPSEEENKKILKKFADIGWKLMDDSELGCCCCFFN
In short: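 Universal all-10-mer Agilent arrays, double-stranded by primer extension on fresh or once-stripped slides, were probed with about 100-200 nM GST-tagged yeast transcription factors made by PURExpress. Fluorescent anti-GST detected bound protein, and masliner normalised the scans. E-scores from the Universal PBM Analysis Suite were given to each ungapped eight-base word pooled with its reverse complement.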

| Sequence | PBM E-score |
| --- | --- |
| GAATATAC | 0.141 |
| AGTGGTCA | -0.103 |
| GTATATAA | 0.168 |
| AGTCAAAT | 0.188 |
| GGAGGGAC | -0.188 |
| GAACAATA | 0.412 |
| AGCCTCCC | -0.254 |
| CAGGAACA | 0.401 |
| CAATGATA | 0.126 |
| AGGATTTA | 0.228 |
| AGTTGGAC | -0.0273 |
| ATTCACAA | 0.294 |
| TAGACAGA | 0.157 |
| ATTCGCCG | 0.0215 |
| AAACTTAT | 0.379 |
| ACAGAGTC | -0.176 |
| AAGTATAT | 0.302 |
| TATATATA | 0.28 |
| CATTTCTC | 0.176 |
| AGGATAAA | 0.427 |
| AATTTTCT | 0.145 |
| GGAACAAA | 0.45 |

| Sequence | PBM E-score |
| --- | --- |
| TCTTGAAA | 0.319 |
| AGATATAG | 0.171 |
| ACTAATAA | 0.276 |
| TGTAATAA | 0.297 |
| ATTCATCA | 0.171 |
| TATAATAA | 0.318 |
| ACGGATAT | 0.192 |
| ATTCTCCG | 0.305 |
| CAATTAAC | 0.224 |
| AAATATAA | 0.305 |
| CCTTGTTC | -0.124 |
| AGTTGTTA | 0.174 |
| CCCCTATC | -0.337 |
| GCCATTTA | -0.0426 |
| ATCACAAG | 0.107 |
| GCAGTCCA | -0.029 |
| ATTGTTTG | 0.118 |
| AAGAATGC | 0.142 |
| GATTAAGA | 0.213 |
| ATAATCAA | 0.229 |
| ATATATAA | 0.332 |
| ACGTCAGG | -0.168 |

| Sequence | PBM E-score |
| --- | --- |
| GAAAATTA | 0.331 |
| CTCAAGTA | 0.0799 |
| CCGAATAC | 0.105 |
| TGGAGAAA | 0.133 |
| AGGGAACA | 0.249 |
| ACGGATAA | 0.276 |
| GTGATTAA | 0.291 |
| AATAGGAG | -0.253 |
| CAGAGTGC | -0.126 |
| GGTAATTA | 0.175 |
| AATTATAC | 0.284 |
| CATGAGGA | 0.0386 |
| AGGATCAA | 0.317 |
| CGCTCTAA | -0.0524 |
| CTAATAGA | 0.06 |
| AAGAAGAT | 0.205 |
| CGCTCTGC | -0.0367 |
| GGTGGAAA | -0.00937 |
| ACGGGTGG | -0.171 |
| GCGGATTA | 0.285 |
| ACCACCGC | -0.197 |
| ATAATTCG | 0.294 |

| Sequence | PBM E-score |
| --- | --- |
| AAGCAACC | 0.0073 |
| GAGAGTCA | -0.0369 |
| CAGTTAAA | 0.192 |
| AATTATCG | 0.308 |
| CATGGTGA | 0.137 |
| CGTAATAA | 0.154 |
| CATTAATC | 0.252 |
| AATATTTG | 0.232 |
| GAATATAA | 0.131 |
| CCAAAATA | 0.182 |
| TATATACA | 0.24 |
| GGGAACAA | 0.381 |
| GGAGAGAC | -0.0678 |
| ACAATATG | 0.199 |
| TAAAGGTA | 0.0512 |
| CACTTATA | 0.176 |
| GATAAACA | 0.298 |
| CAATATTG | 0.199 |
| GATTTACA | 0.297 |
| CTTTTACC | 0.101 |
| AAGTATAG | 0.12 |
| ATCTTTGG | 0.0693 |
